# In PubChem BioAssay (NCATS):
# Results filed as inconclusive are left out. A number with no mark means an inactive call. Calls come from the whole dose curve; as a rule, active = well fitted inhibition curve with a large enough effect; inconclusive = small, poorly fitted or top-dose-only effect; inactive = no such curve, though single readings can be large or run the other way.
# Biological target: Retinaldehyde dehydrogenase 3 (Homo sapiens) (UniProt P47895)
# Assay: qHTS for Inhibitors of the Aldehyde Dehydrogenase Family (ALDH1A3) Primary screen (AID 2061315);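 note: plate controls were DMSO vehicle for no effect and reference inhibitor for full effect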
# Conditions: ALDH inhibition qHTS; series mostly up to 56 µM; activity change, negative = inhibition: at the top concentration
row,Compound,"activity change, negative = inhibition"
1,Cc1cc(O)cc2c1O[C@](C)(CCC[C@H](C)CCC[C@H](C)CCCC(C)C)CC2,6.42%
2,O=C(/C=C/c1ccc(O)cc1)OCC1OC(O)C(OC2OC(CO)C(O)C(O)C2O)C(O)C1O (centres undefined),-17.1% [at 28 µM]
3,CC1=CCC[C@@H]2[C@](CCc3ccoc3)(C(=O)O)[C@H](C)CC[C@@]12C,15.6%
4,Cc1ccc2c(Nc3ccc(Cl)cc3)nccc2c1Nc1ncccc1-c1ncnc2nc[nH]c12,14.2%
5,COc1c(/C=C/C(C)(C)O)ccc2c1C(=O)OCc1cc(C)cc(O)c1O2,-16.6%
6,CC(C)(O)C(=O)N1CCN(c2ccc(C(F)(F)F)c(C3=C(c4c[nH]c5ccccc45)C(=O)NC3=O)c2)CC1,-7.09%
7,CC(O)/C=C/C1(O)C(C)C(O)C(O[C@@H]2O[C@H](CO)[C@@H](O)[C@H](O)[C@H]2O)CC1(C)C (some centres undefined),3.73% [at 28 µM]
8,CC(C)=CCC[C@](C)(O[C@@H]1O[C@H](CO[C@@H]2O[C@@H](CO)[C@H](O)[C@H]2O[C@@H]2OC[C@@H](O)[C@H](O)[C@H]2O)[C@@H](O)[C@H](O)[C@H]1O)[C@H]1CC[C@]2(C)[C@@H]1[C@H](O)CC1[C@@]3(C)CC[C@H](O[C@@H]4O[C@H](CO)[C@@H](O)[C@H](O)[C@H]4O[C@@H]4O[C@H](CO)[C@@H](O)[C@H](O)[C@H]4O)C(C)(C)C3CC[C@]12C (some centres undefined),19.1% [at 11.2 µM]
9,O=C(Nc1ccccc1C(=O)Nc1ccc(CCO)cc1)c1ccc([N+](=O)[O-])cc1,-7.6%
10,COc1cc(O)c2c(c1)C1=CC(O)C(O)CC1(C)OC2=O (centres undefined),-9.02%
11,CC(C)(O)/C=C/CC(C)(O)C1C(O)CC2(C)C3CCC4C(C)(C)C(=O)CCC4(C)C3CCC12C (centres undefined),1.41% [at 28 µM]
12,CC(C)c1cc(-c2ccc(F)c3ccccc23)nc(N)n1,-0.526%
13,CC(C)c1noc(C2CCN(c3ncnc(Nc4ccc(S(C)(=O)=O)cc4F)c3[N+](=O)[O-])CC2)n1,-0.83%
14,CC(C(O)/C=C/C(C)(C)O)C1CCC2(C)C3C(=O)C=C4C(CCC(O)C4(C)C)C3(C)CCC12C (centres undefined),2.76% [at 28 µM]
15,CC/C=C/CC1=C(CCCCCCCC(=O)O)CCC1=O,6.91%
16,COc1ccc(S(=O)(=O)N2CCC[C@H]2C(=O)Nc2cc(C)cc(C)c2)cc1,-5.57%
17,CC1OC(OC2C(C)OC(OC3C(O)C(CO)OC(O[C@H]4CC[C@@]5(C)C(CC[C@]6(C)C5CC=C5C7[C@@H](C)[C@H](C)CC[C@]7(C(=O)O)CC[C@]56C(=O)O)C4(C)C)C3O)C(O)C2O)C(O)C(O)C1O (some centres undefined),3.81% [at 16.9 µM]
18,CC(=O)O[C@@H]1[C@@H](O)[C@H](O[C@H]2CC[C@]34C[C@]35CC[C@]3(C)[C@@H]([C@@]6(C)CC[C@@H](C(C)(C)O)O6)[C@@H](O)C[C@@]3(C)[C@@H]5C[C@H](O[C@@H]3O[C@H](CO)[C@@H](O)[C@H](O)[C@H]3O)[C@H]4C2(C)C)OC[C@H]1O,-11.8%
19,CC(C)=C1C[C@@]2(C)C(=CC1=O)CC[C@@H](OC(=O)/C(C)=C/CO)[C@@H]2C,11.7%
20,CCC(C)C(=O)OC[C@H]1O[C@H](O[C@H]2O[C@H](CO)[C@@H](O)[C@H](O)[C@H]2O)[C@H](O)[C@@H](O)[C@@H]1O (some centres undefined),14% [at 28 µM]
21,COc1cc(C(C)=O)ccc1O[C@@H]1O[C@H](CO)[C@@H](O)[C@H](O)[C@H]1O,12.4%
22,COC(=O)C1=CO[C@@H](O)C2C(CO)=CCC12 (some centres undefined),1100%
23,Cc1noc(-c2ccc(-c3ccc(CC(=O)O)cc3)cc2)c1NC(=O)O[C@H](C)c1ccccc1,135%
24,CC(=O)O[C@@H]1[C@@H](OC(C)=O)[C@H](C)O[C@@H](O[C@H]2[C@@H]3C=CO[C@@H](O[C@@H]4O[C@H](CO)[C@@H](O)[C@H](O)[C@H]4O)[C@@H]3[C@@]3(CO)O[C@@H]23)[C@@H]1OC(=O)/C=C/c1ccccc1,13.8% [at 16.9 µM]
25,CC12CCC(C(OC3OC(COC4OCC(O)(CO)C4O)C(O)C(O)C3O)C1)C(C)(C)O2 (centres undefined),-30% [at 28 µM]
26,COc1ccc(C(=O)Nc2ncc(-c3ccc(C(=O)O)cc3)s2)cc1,-10.5%
27,C=C(C(=O)O)[C@@H]1CC=C(CCC(C)=O)[C@@H](C)CC1,7.65%
28,CC(=O)OCC(=O)O[C@@H]1[C@H]2[C@@H](OC(=O)c3ccccc3)[C@@H](C)C[C@]2(O)[C@H](OC(C)=O)C2(C)[C@H]3CC(C)(C)C(=O)[C@@H]3CC1(OC(C)=O)[C@@H]2OC(C)=O (some centres undefined),12.4% [at 16.9 µM]
29,COC(=O)C1=C[C@@H](O)[C@@H](O)[C@H](O[C@@H]2O[C@H](CO)[C@@H](O)[C@H](O)[C@H]2OC(=O)/C=C/c2ccccc2)C1,10.1% [at 28 µM]
